Several values for one entry are separate records, joined by “and”; a condition that tells them apart may be missing. Equal values may be shown once. Records with an inconclusive call do not appear. More than one record can exist for a structure, and the calls need not agree. Activity calls are given as the source filed them. Unless noted, calls follow the shape of the full dose curve.
% is scaled to controls: 0 for no effect and ±100 for the full control effect.

Test system in the first experiment: not listed separately
The experiment in a line: p53 small molecule agonists, cell-based qHTS assay: qHTS cell viability counter screen (AID 1963581). Also: nearly all actives have a fitted effect of over 45% in size. Also: potency is read from the fitted curve at half-maximal effect. The settings on record: p53RE-bla HCT-116 viability, ATP luminescence, 16 h; series mostly up to 66 µM; activity change, negative = cytotoxicity: at the top concentration. In a few lines: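 Following 5 h attachment, HCT-116 p53RE-bla cells took up compound for 16 h at 37 C; the reporter was read with B/G FRET substrate (2 h RT), and viability then via CellTiter-Glo ATP luminescence.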
For orientation: qHTS replaces the single test concentration by a dilution series.
For `O=C(Nc1ccc(Br)cc1)c1cc(Br)cc(Br)c1O`, the Potency entry was “inactive and 3.97 µM (active)”.

As for `c1ccc2c(c1)CCCC2`, the Potency entry is “inactive”.

In the case of `CC(=[OH+])/C=C(/C)[O-].CC(=[OH+])/C=C(\C)[O-].CC(=[OH+])/C=C(\C)[O-].[Al]`, the “activity change, negative = cytotoxicity” value is 13.1% (inactive).

Take `Oc1ccccc1Cl`: the Potency result is “inactive”.

Consider `Oc1cc(Cl)ccc1Cl`, for which the Potency result is “inactive”.

In the case of `CC(C)(C)C(=O)Cl`, the “activity change, negative = cytotoxicity” value was 1.4% (inactive).

`NNC(=S)NN`: the Potency entry was “inactive”.

Consider `O=[N+]([O-])c1ccc([As](=O)(O)O)cc1`, for which the Potency result is “inactive”.

Take `O=C(O)C(F)(F)C(F)(F)C(F)(F)C(F)(F)C(F)(F)C(F)(F)C(F)(F)C(F)(F)F`: the “activity change, negative = cytotoxicity” value is -0.269% (inactive).

Consider `C=CC1CC=CCC1` (stereo not drawn), for which the “activity change, negative = cytotoxicity” value is 0% (inactive).

For `ClC1C(Cl)C(Cl)C(Cl)C(Cl)C1Cl` (stereo not drawn), the Potency result is “inactive”.

Consider `Cc1cccc([N+](=O)[O-])c1`, for which the Potency entry was “inactive”.

Take `NC(=O)CF`: the “activity change, negative = cytotoxicity” value was 6.5% (inactive).

In the case of `COC(=O)c1ccccc1C(=O)OC`, the “activity change, negative = cytotoxicity” value is -1.42% (inactive).

For `Cc1ccccc1O`, the Potency result is “inactive”.

With `CCC12COCN1COC2`, the Potency result is “inactive”.

Take `Cc1ccccc1CCl`: the “activity change, negative = cytotoxicity” value was 0.14% (inactive).

For `N#Cc1cc([N+](=O)[O-])ccc1N`, the “activity change, negative = cytotoxicity” value is -7.46% (inactive).

For the compound `O=Cc1ccc(Cl)cc1Cl`, the “activity change, negative = cytotoxicity” value is 6.08% (inactive).

Take `CCOC(=O)CC(SP(=S)(OC)OC)C(=O)OCC` (stereo not drawn): the “activity change, negative = cytotoxicity” value was -6.18% [at 30.3 µM] (inactive).

With `NCC(O)c1ccc(O)cc1` (stereo not drawn), the Potency result was “inactive”.

For the compound `COc1ccc2c(c1OC)C(=O)O[C@@H]2[C@H]1c2cc3c(cc2CCN1C)OCO3`, the “activity change, negative = cytotoxicity” value is 0% (inactive).

As to `CC(C)(c1ccc(OCC2CO2)cc1)c1ccc(OCC2CO2)cc1` (stereo not drawn), the Potency result is “inactive”.

Turning to `C=CCCl`, the “activity change, negative = cytotoxicity” value is 9.71% (inactive).

As to `C/C(=N\NC(=O)Nc1cc(F)cc(F)c1)c1ncccc1C(=O)O`, the Potency entry is “inactive”.

On to `C=CCOC(N)=O`, for which the “activity change, negative = cytotoxicity” value was 25.1% (inactive).

For the compound `COC(=O)NC(=S)Nc1ccccc1NC(=S)NC(=O)OC`, the Potency result is “inactive”.

In the case of `Cc1ccc2c(c1N)C(=O)c1ccccc1C2=O`, the Potency entry was “inactive”.

Turning to `COP(=O)(OC)C(O)C(Cl)(Cl)Cl` (stereo not drawn), the Potency entry is “inactive”.

As to `CN(C)N`, the “activity change, negative = cytotoxicity” value was -3.06% (inactive).

As for `c1ccc(P(c2ccccc2)c2ccccc2)cc1`, the Potency result was “inactive”.

As for `CN(C)CCC#N`, the Potency entry was “inactive”.

With `c1ccc2c(c1)sc1ccccc12`, the “activity change, negative = cytotoxicity” value was -2.27% (inactive).

As to `CCBr`, the “activity change, negative = cytotoxicity” value is 0% (inactive).

Test system in the next experiment: not listed separately
The experiment in a line: p53 small molecule agonists, cell-based qHTS assay (AID 1963582; active = well fitted activation curve with a large enough effect in the signal ratio in the repeat runs, not every such curve was filed as active; the % refers to the signal ratio). The settings on record: HCT-116 p53RE-bla reporter, beta-lactamase FRET ratio, 16 h; series mostly up to 66 µM; activation: at the top concentration. In a few lines:
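In this cell-based concentration-response screen, a p53 response element drives beta-lactamase; cells received DMSO-borne compounds after 5 h culture and were incubated a further 16 h before FRET substrate development.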
Regarding `O=C(Nc1ccc(Br)cc1)c1cc(Br)cc(Br)c1O`, the “activation” value is 11.4% [at 30.3 µM] (inactive).

With `c1ccc2c(c1)CCCC2`, the Potency result is “inactive”.

On to `CC(=[OH+])/C=C(/C)[O-].CC(=[OH+])/C=C(\C)[O-].CC(=[OH+])/C=C(\C)[O-].[Al]`, for which the “activation” value is -2.98% (inactive).

With `CCCCCCI`, the “activation” value was -6.45% (inactive).

In the case of `Oc1ccccc1Cl`, the Potency entry is “inactive”.

Take `CC(C)(C)C(=O)Cl`: the “activation” value is -1.66% (inactive).

For `NNC(=S)NN`, the “activation” value is -5.1% (inactive).

Regarding `O=[N+]([O-])c1ccc([As](=O)(O)O)cc1`, the Potency entry is “inactive”.

In the case of `O=C(O)C(F)(F)C(F)(F)C(F)(F)C(F)(F)C(F)(F)C(F)(F)C(F)(F)C(F)(F)F`, the “activation” value was -2.12% (inactive).

Regarding `C=CC1CC=CCC1` (stereo not drawn), the “activation” value was -3.67% (inactive).

Turning to `ClC1C(Cl)C(Cl)C(Cl)C(Cl)C1Cl` (stereo not drawn), the Potency result was “inactive”.

For `Cc1cccc([N+](=O)[O-])c1`, the Potency entry is “inactive”.

In the case of `NC(=O)CF`, the “activation” value was 0.848% (inactive).

For `COC(=O)c1ccccc1C(=O)OC`, the Potency entry is “inactive”.

Regarding `Cc1ccccc1O`, the Potency entry is “inactive”.

Consider `CCC12COCN1COC2`, for which the Potency entry is “inactive”.

As for `Cc1ccccc1CCl`, the “activation” value was 0.409% (inactive).

For `N#Cc1cc([N+](=O)[O-])ccc1N`, the “activation” value is 1.97% (inactive).

Regarding `O=Cc1ccc(Cl)cc1Cl`, the “activation” value was 0.377% (inactive).

Regarding `CCOC(=O)CC(SP(=S)(OC)OC)C(=O)OCC` (stereo not drawn), the “activation” value was -5.21% [at 30.3 µM] (inactive).

With `NCC(O)c1ccc(O)cc1` (stereo not drawn), the Potency entry was “inactive”.

As for `COc1ccc2c(c1OC)C(=O)O[C@@H]2[C@H]1c2cc3c(cc2CCN1C)OCO3`, the “activation” value was -2.81% (inactive).

Regarding `C=CCCl`, the “activation” value is 2.23% (inactive).

With `C/C(=N\NC(=O)Nc1cc(F)cc(F)c1)c1ncccc1C(=O)O`, the Potency entry was “inactive”.

For the compound `C=CCOC(N)=O`, the “activation” value was -2.23% (inactive).

`COC(=O)NC(=S)Nc1ccccc1NC(=S)NC(=O)OC`: the Potency entry was “inactive”.

With `Cc1ccc2c(c1N)C(=O)c1ccccc1C2=O`, the Potency result is “inactive”.

For the compound `COP(=O)(OC)C(O)C(Cl)(Cl)Cl` (stereo not drawn), the “activation” value was 3.8% [at 30.3 µM] (inactive).

As for `CN(C)N`, the “activation” value was 2.03% (inactive).

As to `c1ccc(P(c2ccccc2)c2ccccc2)cc1`, the Potency entry was “inactive”.

On to `CN(C)CCC#N`, for which the Potency result was “inactive”.

As to `c1ccc2c(c1)sc1ccccc12`, the Potency result is “inactive”.

With `CCBr`, the “activation” value was -1.91% (inactive).

A further experiment deals with 5-hydroxytryptamine receptor 2A (Homo sapiens) (UniProt P28223). The experiment in a line: 5-hydroxytryptamine receptor 2A (HTR2A) small molecule antagonists, cell-based qHTS assay (AID 1963586). Also: nearly all actives have a fitted effect of over 45% in size. Also: potency is read from the fitted curve at half-maximal effect. The settings on record: HTR2A-CHO cells, DOI-induced calcium flux, fluorescence; series mostly up to 61.5 µM; activity, negative = inhibition: at the top concentration. In a few lines: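 Antagonist-mode intracellular calcium assay: DOI (4 nM) added after 5 min compound pre-incubation at room temperature to dye-loaded HTR2A-CHO cells. Fluorescence followed for 3 min, sampled every second.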
Chain of 5-hydroxytryptamine receptor 2A (Homo sapiens) (P28223 whole entry, looked up): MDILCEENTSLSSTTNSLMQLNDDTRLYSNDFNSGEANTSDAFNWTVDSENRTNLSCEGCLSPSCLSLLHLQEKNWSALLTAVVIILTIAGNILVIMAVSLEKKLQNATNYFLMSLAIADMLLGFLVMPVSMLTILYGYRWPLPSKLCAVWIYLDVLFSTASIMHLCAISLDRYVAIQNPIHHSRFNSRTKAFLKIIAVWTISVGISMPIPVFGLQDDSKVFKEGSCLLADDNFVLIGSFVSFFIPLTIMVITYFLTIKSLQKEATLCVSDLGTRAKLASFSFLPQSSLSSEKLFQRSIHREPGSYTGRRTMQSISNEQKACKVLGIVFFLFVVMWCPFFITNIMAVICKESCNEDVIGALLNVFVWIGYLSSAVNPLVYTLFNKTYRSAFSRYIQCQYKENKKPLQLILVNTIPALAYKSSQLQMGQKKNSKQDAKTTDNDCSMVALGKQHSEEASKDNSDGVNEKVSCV
As for `Oc1ccc(C(c2ccc(O)cc2)(C(F)(F)F)C(F)(F)F)cc1`, the Potency was 37.5 µM (active).

For `c1ccc2c(c1)CCCC2`, the Potency entry was “inactive”.

For the compound `CC(=[OH+])/C=C(/C)[O-].CC(=[OH+])/C=C(\C)[O-].CC(=[OH+])/C=C(\C)[O-].[Al]`, the “activity, negative = inhibition” value was -22.4% (inactive).

As to `CCCCCCI`, the “activity, negative = inhibition” value was 4.61% (inactive).

As to `Oc1ccccc1Cl`, the Potency result is “inactive”.

With `Oc1cc(Cl)ccc1Cl`, the Potency result is “inactive”.

`CC(C)(C)C(=O)Cl`: the “activity, negative = inhibition” value was 26.4% (inactive).

In the case of `NNC(=S)NN`, the Potency result was “inactive”.

As for `O=[N+]([O-])c1ccc([As](=O)(O)O)cc1`, the Potency result was “inactive”.

Regarding `O=C(O)C(F)(F)C(F)(F)C(F)(F)C(F)(F)C(F)(F)C(F)(F)C(F)(F)C(F)(F)F`, the “activity, negative = inhibition” value was -2.33% (inactive).

Consider `C=CC1CC=CCC1` (stereo not drawn), for which the “activity, negative = inhibition” value was -30.5% (inactive).

Regarding `ClC1C(Cl)C(Cl)C(Cl)C(Cl)C1Cl` (stereo not drawn), the Potency entry was “inactive”.

`NC(=O)CF`: the “activity, negative = inhibition” value was -1.5% (inactive).

On to `O=C(O)C1C2CCC(O2)C1C(=O)O` (stereo not drawn), for which the Potency entry was “inactive”.

As to `COC(=O)c1ccccc1C(=O)OC`, the Potency result is “inactive”.

In the case of `Cc1ccccc1O`, the Potency entry was “inactive”.

On to `CCC12COCN1COC2`, for which the Potency entry is “inactive”.

For the compound `C[Si](Cn1cncn1)(c1ccc(F)cc1)c1ccc(F)cc1`, the Potency result was “inactive”.

As for `Cc1ccccc1CCl`, the “activity, negative = inhibition” value was 0.555% (inactive).

As for `N#Cc1cc([N+](=O)[O-])ccc1N`, the “activity, negative = inhibition” value was -13.8% (inactive).

As for `O=Cc1ccc(Cl)cc1Cl`, the “activity, negative = inhibition” value was 26.3% (inactive).

For the compound `CCOC(=O)CC(SP(=S)(OC)OC)C(=O)OCC` (stereo not drawn), the Potency result is “inactive”.

Turning to `COc1ccc2c(c1OC)C(=O)O[C@@H]2[C@H]1c2cc3c(cc2CCN1C)OCO3`, the “activity, negative = inhibition” value is 35.3% (inactive).

For the compound `CC(C)(c1ccc(OCC2CO2)cc1)c1ccc(OCC2CO2)cc1` (stereo not drawn), the Potency entry was “inactive”.

On to `C=CCCl`, for which the “activity, negative = inhibition” value was 50.4% (inactive).

For the compound `C/C(=N\NC(=O)Nc1cc(F)cc(F)c1)c1ncccc1C(=O)O`, the Potency entry is “inactive”.

On to `C=CCOC(N)=O`, for which the “activity, negative = inhibition” value was 8.03% (inactive).

Consider `COC(=O)NC(=S)Nc1ccccc1NC(=S)NC(=O)OC`, for which the “activity, negative = inhibition” value was 3.19% (inactive).

As to `Cc1ccc2c(c1N)C(=O)c1ccccc1C2=O`, the Potency result is “inactive”.

In the case of `COP(=O)(OC)C(O)C(Cl)(Cl)Cl` (stereo not drawn), the Potency result is “inactive and 8.39 µM (active)”.

Take `CN(C)N`: the “activity, negative = inhibition” value was -5.01% (inactive).

For the compound `O=C(O)C(Br)Br`, the Potency entry was “inactive”.

`c1ccc(P(c2ccccc2)c2ccccc2)cc1`: the “activity, negative = inhibition” value was 4.49% (inactive).

Regarding `CN(C)CCC#N`, the Potency entry is “inactive”.

With `c1ccc2c(c1)sc1ccccc12`, the Potency result was “inactive”.

Consider `CCBr`, for which the “activity, negative = inhibition” value was 2.9% (inactive).

The values above are taken from PubChem BioAssay (Tox21).
